# FLuc modulator: inhibits or activates purified firefly luciferase, miR-21 counter-screen. P08659. purified FLuc, Km substrates, luminescence inhibition. Potency, µM (doses to about 57.5 µM), for inactives: at the highest dose activity change, negative = inhibition, hits mostly inhibitors. hit rate 6.9% among 360,000;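 also: plate controls were vehicle for no effect and reference inhibitor for full effect; nearly all actives have a fitted effect of over 55% in size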
# Target sequence (P08659 whole entry, looked up): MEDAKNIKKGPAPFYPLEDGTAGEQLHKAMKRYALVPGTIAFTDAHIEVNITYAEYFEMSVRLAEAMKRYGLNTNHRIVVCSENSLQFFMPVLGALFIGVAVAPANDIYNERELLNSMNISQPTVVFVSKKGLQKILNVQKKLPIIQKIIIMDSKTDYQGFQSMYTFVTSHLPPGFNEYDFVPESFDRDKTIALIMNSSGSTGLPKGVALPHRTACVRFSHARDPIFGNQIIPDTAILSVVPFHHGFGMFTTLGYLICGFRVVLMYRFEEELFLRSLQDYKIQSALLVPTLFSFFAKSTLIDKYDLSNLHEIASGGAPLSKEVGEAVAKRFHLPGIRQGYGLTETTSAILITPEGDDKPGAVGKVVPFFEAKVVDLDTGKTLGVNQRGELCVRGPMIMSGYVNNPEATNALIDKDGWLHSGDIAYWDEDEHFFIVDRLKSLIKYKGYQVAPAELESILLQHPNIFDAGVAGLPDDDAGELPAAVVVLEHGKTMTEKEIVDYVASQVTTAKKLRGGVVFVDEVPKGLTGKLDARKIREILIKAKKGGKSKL
#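 Purified P. pyralis luciferase, 10 nM final, with Km-level 10 uM D-luciferin and 10 uM ATP in 50 mM Tris acetate pH 7.5, 10 mM Mg acetate, 0.01% Tween-20, 0.05% BSA; 6-point qHTS titration about 60 µM downward; luminescence read.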
# ELG1 genotoxic: inducers of genotoxicity in HEK293T ELG1-luciferase cells; HEK293T ELG1-luciferase reporter, luminescence, 16 h; hit rate 1.3% among 330,000; Potency, µM (doses to about 46 µM), without a hit: top-dose activity change, positive = activation, usual class: activators; also: % of control where 0% means no effect; nearly all actives have a fitted effect of over 60% in size
#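 16 hr compound incubation (37 °C, 5% CO2) of HEK293T cells carrying luciferase-tagged ELG1; luciferase then measured by ONE-Glo luminescence after 30 min at RT.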
# Rab9 promoter act: Rab9 promoter activation | AID 485297 | Huh7 Rab9 promoter-luciferase reporter, luminescence, 24 h | hit rate 2.8% among 320,000 | Potency, µM (doses to about 9.22 µM), for inactives: at the highest dose activation, negative = inhibition, hits mostly activators; also: % of control where 0% means no effect; nearly all actives have a fitted effect of over 60% in size
#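 Cell-based reporter: Huh7 stable for Rab9 promoter-driven luciferase, plated in reduced-serum medium with 10% FBS at 1500 cells/well, compound-treated 24 h at 37 °C, luminescence read after 10 min reagent.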
# p53 reactivator: mutant p53 re-activation in reporter cells. H1299 p53-A138V BP100-luciferase reporter, luminescence, 24 h. hit rate 0.063% among 320,000. Potency, µM (top dose mostly 92.2 µM), for the others: top-dose activity change, positive = activation, most hits filed as activators; also: % of control where 0% means no effect; nearly all actives have a fitted effect of over 45% in size
#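 H1299 (p53-null), stable ts p53-A138V + BP100-Luc; 1000 cells/well, Opti-MEM/10% FBS; cpd 4 pt, 1:5; 24 h, 37 deg C, 5% CO2; detection reagent 10 min RT; luminescence.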
# SMN2 splice enh: increases expression of the SMN2 splice variant; HEK293 SMN2-luciferase splicing reporter, luminescence, 30-36 h; hit rate 2.8% among 210,000; Potency, µM (top dose mostly 46.1 µM), for inactives: top-dose activity change, positive = activation, hits mostly activators; AID 1458; also: % of control where 0% means no effect; nearly all actives have a fitted effect of over 55% in size
#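 HEK293 cells carry an SMN2 […]–luciferase reporter in which exon 7 inclusion puts luciferase in frame. Cells were plated 10-12 h before compound addition, then incubated 30-36 h at 37C. ONE-Glo luminescence was read; sodium butyrate at 4.5 mM final served as control.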
# NPC1 promoter act: NPC1 promoter activation; Huh7 NPC1 promoter luciferase reporter, 24 h; Potency, µM (series often up to 9.22 µM), for inactives: at the highest dose activation, hits mostly activators; hit rate 2.4% among 320,000; AID 485313; also: % of control where 0% means no effect; nearly all actives have a fitted effect of over 60% in size
#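 Stable NPC1-promoter luciferase Huh7 line; cpd (DMSO) 24 h, 37 °C, 5% CO2; Amplite luciferase reagent 10 min RT; luminescence readout. qHTS format.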
# * hit, by the source's call; ? = inconclusive; . = not tested or not shown; [ ] = dose if it differs, or a comment. An excerpt weighted towards active compounds, which were near 7.3% of everything screened. Calls follow the shape of the dose curve; as a rule, active = well fitted curve in the direction sought with a large enough effect; inconclusive = small, poorly fitted or top-dose-only effect, or another doubt; inactive = no such curve, though single readings can be large; an effect the other way counts as inactive or inconclusive. Potency is read from the fitted curve at half-maximal effect.
SMILES,FLuc modulator,ELG1 genotoxic,Rab9 promoter act,p53 reactivator,SMN2 splice enh,NPC1 promoter act
CCn1ccc(C(=O)Nc2ccccc2Cl)n1,11µM*,8.2µM*,1.6µM*,4%,.,2µM*
C#CC(C)(C)NC(=O)c1ccc(-c2ccccc2F)cc1,19µM*,?,?,0%,.,?
CN(C)c1ccc(C(=O)Nc2nnc(C3=COCCO3)o2)cc1,-17%,14%,24%,17%,-7%,21%
CC(=O)N(C)c1ccc(NC(=O)Nc2ccccc2C)cc1,12µM*,21µM*,2.8µM*,0%,13µM*,?
NC(=O)Nc1ccc(Cl)cc1,3%,0%,11%,1%,.,-37%
O=C(Cc1ccccc1)N/N=C/c1ccc2cccc(O)c2n1,19µM*,0%,-3%,4%,.,0%
CCOC(=O)c1c(C)oc2nc(C)nc(N3CCN(c4cccc(C)c4C)CC3)c12,-2%,.,.,.,.,.
COc1ccccc1OCC(=O)Nc1ccc2c(c1)OCCO2,17µM*,?,?,23%,.,?
Cc1nc2nncn2c(NCc2ccc(Cl)cc2)c1C,-2%,.,.,.,-67%,.
CCOc1ccc(NC(=O)CSc2nc3ccccc3c(=O)n2CCC(=O)NC2CCCCC2)cc1,-4%,.,.,.,.,.
COC(=O)c1cnn(-c2ccc(C(=O)Nc3cc(OC)c(OC)c(OC)c3)cc2)c1N,-7%,.,.,.,.,.
O=C(O)[C@@H]1[C@@H](C(=O)NCc2cccnc2)[C@@H]2C=C[C@@H]1O2,.,.,.,.,-16%[9.22 µM],.
COCc1nnc(NC(=O)c2ccc(OC)cc2OC)s1,8.5µM*,8.2µM*,2.5µM*,-9%,11µM*,2.5µM*
Cc1ccc(-c2nc3n(n2)C(c2ccccc2Cl)C=C(c2ccc(Cl)cc2)N3)cc1 (stereo not drawn),-4%,.,.,.,-5%,.
CC1CCN(C(=O)CSc2nc3ccccc3s2)CC1,12µM*,12µM*,2.8µM*,?,?,2.8µM*
CCCS(=O)(=O)c1cnc(C2COc3ccccc3O2)nc1N (stereo not drawn),0.12µM*,?,-32%,-12%,.,-23%
Cc1cccc(N2CCN(S(=O)(=O)c3cn(C)c(C)n3)CC2)c1C,-7%,.,.,.,.,.
Cc1[nH]c2ccccc2c1/C=N/Nc1nncn1N,2.1µM*,?,?,12%,20%,6%
O=C(NCc1ccccc1)c1ccc2ccccc2n1,-11%,3%,0%,?,.,1%
COc1cccc(N=Nc2c(N)[nH][nH]c2=O)c1,15µM*,?,28%,?,10µM*,25%
Cn1nnc2cc(C(=O)NC3CC3)ccc21,0%,.,.,.,-8%,.
O=C(NCCN1C(=O)S/C(=C\c2ccc(OC(F)F)cc2)C1=O)C1=COCCO1,?,1%,-15%,13%,.,-22%
CC(C)NC(=O)Cn1ccc2cc(S(=O)(=O)N3CCCCCC3)ccc21,4%,.,.,.,.,.
Cc1ccc(C(=O)Nc2cc(Cl)ccc2OC(=O)c2ccc(C)cc2)cc1,21µM*,23%,4µM*,23%,14µM*,?
O=C(NCCCn1ccnc1)c1cc(-c2ccc(Cl)cc2)nc2ccccc12,24µM*,-13%,-5%,-1%,1%,0%
SMILES,FLuc modulator,ELG1 genotoxic,Rab9 promoter act,p53 reactivator,SMN2 splice enh,NPC1 promoter act
CCOC(=O)Cn1c(=O)n(-c2cccc(Cl)c2)c2nc(-c3ccccc3Cl)nc(C(N)=O)c21,-7%,.,.,.,.,.
CCOC(=O)c1ccc(NC(=O)C2C3CCC(C3)C2C(=O)O)cc1 (stereo not drawn),-17%,?,20%,?,23%,17%
CN(CCOc1ccc(C[C@H](Nc2ccccc2C(=O)c2ccccc2)C(=O)O)cc1)c1ccccn1,.,.,.,.,13%,.
CSc1nnc(NC(=O)c2cc(=O)c3cc(C)c(C)cc3o2)s1,-20%,.,.,.,-10%,.
CSc1cccc(-n2nnc(-c3nsc(NC(=O)c4cccs4)n3)c2C)c1,2.7µM*,.,.,.,.,.
COc1ccc(C(=O)Nc2ccc(C(=O)N3CCCCC3)cc2)cc1OC,24µM*,14%,19%,5%,.,16%
COc1nccc(-c2ccc(F)cc2)c1C#N,5%,8%,-8%,0%,-3%,-3%
COCCn1c(C)cc(C(=O)CSc2nc3ccccc3c(=O)n2Cc2ccco2)c1C,1.7µM*,?,1.3µM*,?,7.1µM*,3.2µM*
O=S(=O)(c1ccccc1)N1CCC2(CCN(Cc3nccs3)CC2)CC1,.,.,.,.,-13%,.
O=C(NN=C1CCCCCCCCCCC1)c1ccncc1,-5%,-4%,-1%,4%,-27%,3%
Cc1ccccc1Cn1ccc(NC(=O)c2cc3ncc(Br)cn3n2)n1,11µM*,0%,-2%,-5%,2%,-2%
COc1ccc(C(=O)Nc2nc(-c3nnn(-c4cc(OC)ccc4OC)c3C)ns2)cc1,-12%,.,.,.,.,.
COCCN=C1Sc2nc3ccc(C)cc3cc2CN1Cc1ccco1,11µM*,12%,22%,11%,20%,16%
Nc1c(C(=O)c2ccccc2)sc2snc(SCC(=O)c3ccccc3)c12,7.6µM*,2%,29%,12%,3%,16%
COc1ccc(C)cc1NC(=O)N1CCN(c2cc(-c3noc(C)n3)ccc2C)CC1,-7%,.,.,.,.,.
COc1cc(/C=N/N2CCN(c3ccccc3OC)CC2)ccc1OC(C)=O,19µM*,9%,3%,15%,.,4%
Clc1cc(Cl)cc(Cl)c1,.,.,.,.,-8%,.
COc1ccc(/C=C/C(=O)c2ccc(Cl)s2)cc1O,1.1µM*,?,6%,?,-12%,-5%
O=C(Nc1ncccc1O)c1cc2ccccc2o1,3.4µM*,?,0.63µM*,.,.,3.2µM*
CC1=CC(=O)O[C@@H]1[C@@]1(C)C[C@H]2OC(=O)C[C@H]3[C@@H](C)C(=O)C(O)=C1[C@@]23CO,-6%,-48%,-13%,-19%,.,-18%
O=C(NC1CCCC1)c1ccccc1-c1nc2ccccc2[nH]1,0%,-1%,1%,5%,11µM*,-1%
O=C1CCC(=O)N1c1nc2nc(-c3ccccc3)cc(=O)n2[nH]1,-9%,0%,-5%,0%,19%,-1%
Cc1ccc(/C=N/N=C/c2ccc(C)s2)s1,0.67µM*,3.7µM*,2.2µM*,?,7.1µM*,1.6µM*

# Compound activity: PubChem, National Center for Advancing Translational Sciences (NCATS)
